Drawing on PubChem BioAssay (EPA / NIEHS), this text covers outcome and AC50 for 38 molecules.

Usually AC50 stands for the midpoint of the concentration-response curve, whichever way the signal moves.

Several values for one entry are separate records, joined by “and”; a condition that tells them apart may be missing. Equal entries are not always repeated. Where a structure was tested more than once in an assay, its records may differ in their call. Activity calls are given as the source filed them. The calls were made as follows: active = hit-call score of the fitted dose curve at least 0.9, where 1 is the maximum; inactive = score below 0.9.

Read-out in this assay: Basic fibroblast growth factor (bFGF), FGF2 (gene 2247)
The assay can be described thus: BSK_MyoF_bFGF: BioMAP Diversity Plus: MyoF Assay for Basic fibroblast growth factor (bFGF) Biomarker Activity (AID 2284246). The conditions noted are these: primary human lung fibroblasts. As for the experimental part: BSK_MyoF is a cell-based, multiplexed-readout assay that uses lung fibroblasts, a human […] primary cell, with measurements taken at 24 hours after chemical dosing in a microplate: 96-well plate.BSK_MyoF_bFGF is an assay component measured in the BSK_MyoF assay. It measures bFGF antibody related to regulation of gene expression using ELISA technology.Data from the assay component BSK_MyoF_bFGF was analyzed at the endpoint, BSK_MyoF_bFGF, in the positive analysis fitting direction relative to DMSO as the negative control and baseline of activity. Using a type of binding reporter, gain or loss-of-signal activity can be used to understand protein changes. To generalize the intended target to other relatable targets, this assay endpoint is annotated to the 'growth factor' intended target family, where the subfamily is 'basic fibroblast growth factor '.
The levels of cell surface (or secreted, indicated by the prefix "s") biomarker endpoints were measured by ELISA. Overt cytotoxicity to cells in confluent adherent cultures (all systems other than the BT system) was assessed by measuring total protein levels using sulforhodamine B (SRB) staining in parallel cultures at the time of biomarker measurements, indicated as SRB endpoints. For proliferation assays for adherent cell types, individual cell types are cultured at sub-confluence and relative cell numbers quantified by SRB staining at time points optimized for each system (48 h: 3C and CASM3C systems; 72 h: BT and HDF3CGF systems; 96 h: SAg system). SRB was performed by staining cells with 0.1% SRB after fixation with 10% TCA and reading wells at 560 nm.Viability and proliferation of PBMC (T cells) was quantified by Alamar Blue reduction for the SAg and BT systems. For PBMC viability (referred to as PBMC Cytotoxicity within the assay endpoint names), cells were plated (75,000/well in a 96-well plate) and then chemical samples added for 1 h before addition of activators, SEB and TSST-1 (20 ng/mL final concentration each). Cells were incubated for 90 h. Then, Alamar Blue (20 uL/well) (Invitrogen, Cat DAL1100) was added for 6 h, and the plates were read with a fluorescence microplate reader at 546/580 nm (excitation/emission). For PBMC proliferation, cells were plated and activated as above but incubated for only 16 h prior to addition of Alamar Blue. Plates were read after 6 h.
For `O=C(O)C(F)(F)C(F)(F)C(F)(F)OC(F)(F)F`, the result was inactive.
For the molecule `CCOC(=O)CC(=O)C(F)(F)C(F)(F)F`, the result was inactive.
Take `C=CC(=O)OCC(F)(F)C(F)(F)C(F)(F)COC(=O)C=C`: the AC50 was 15.9 µM (active) and 14.7 µM (active).
As to `OCC(F)(F)C(F)(F)C(F)(F)C(F)(F)C(F)(F)C(F)(F)C(F)(F)C(F)(F)CO`, the AC50 was 54.4 µM (active) and the result was inactive.
For `O=C(O)CCC(F)(F)C(F)(F)C(F)(F)C(F)(F)C(F)(F)C(F)(F)C(F)(F)F`, the outcome was inactive.
Regarding `OCC(O)CC(F)(F)C(F)(F)C(F)(F)C(F)(F)F` (stereo not given), the result was inactive.
Take `Cc1cc(O)c(C(C)(C)C)cc1C(C)(C)C`: the AC50 was 5.37 µM (active).
Take `CCN(CC)c1ccc(N=Nc2ccccc2)cc1`: the outcome was inactive.
For `Nc1cc([N+](=O)[O-])cc(Cl)c1O`, the result was inactive.
Regarding `NC(=O)C(F)(F)C(F)(F)C(F)(F)C(F)(F)C(N)=O`, the outcome was inactive.
With `CCN(CC)c1ccc2c(c1)Oc1cc(N(CC)CC)ccc1C21OC(=O)c2ccccc21`, the result was inactive.
`Cc1ccc(S(=O)(=O)C(I)I)cc1`: the AC50 is 12.5 µM (active).
Regarding `NCC(F)(F)C(F)(F)C(F)(F)C(F)(F)C(F)(F)C(F)(F)F`, the result was inactive.
For the molecule `CCN(CCO)S(=O)(=O)C(F)(F)C(F)(F)C(F)(F)C(F)(F)C(F)(F)C(F)(F)C(F)(F)C(F)(F)F`, the outcome was inactive and the half-maximal activity concentration (AC50) is 43 µM (active).
Regarding `CCN(CC)c1ccc(C=O)cc1`, the outcome was inactive.
As to `CNS(=O)(=O)C(F)(F)C(F)(F)C(F)(F)C(F)(F)C(F)(F)C(F)(F)C(F)(F)C(F)(F)F`, the outcome was inactive.
On the same count and under the same terms, the result for `COC(F)(C(F)F)C(F)(F)F` (stereo not given) reads “inactive”; that for `FC(F)(F)C(F)(F)C(F)(F)C(F)(F)C(F)(F)C(F)(F)CC[Si](Cl)(Cl)Cl`, “inactive”.
Regarding `O=S(=O)(OCC(F)(F)F)C(F)(F)C(F)(F)C(F)(F)C(F)(F)F`, the outcome was inactive.
As for `FC(F)(F)C(F)(F)C(F)(F)CC1CO1` (stereo not given), the result was inactive.
As to `C=C(C)C(=O)OCC(F)(F)C(F)(F)C(F)(F)C(F)F`, the result was inactive.
As to `OC(O)C(F)(F)C(F)(F)F`, the outcome was inactive.
Regarding `CC(C)CCCC(C)CCO` (stereo not given), the outcome was inactive.
Same read-out and setting: the result for `C[Si](Cl)(Cl)CCC(F)(F)C(F)(F)C(F)(F)C(F)(F)C(F)(F)C(F)(F)F` reads “inactive”; that for `O=S(=O)(O)CCC(F)(F)C(F)(F)C(F)(F)C(F)(F)C(F)(F)C(F)(F)C(F)(F)C(F)(F)F`, “inactive”; that for `NCC(F)(F)C(F)(F)C(F)(F)C(F)(F)C(F)(F)C(F)(F)C(F)(F)C(F)(F)F`, “inactive”.
For the molecule `O=C(c1ccccc1)c1ccc(O)cc1O`, the result was inactive.
On to `CC(C)(C)c1cc(CCC(=O)NCCCCCCNC(=O)CCc2cc(C(C)(C)C)c(O)c(C(C)(C)C)c2)cc(C(C)(C)C)c1O`, for which the outcome was inactive.
Consider `NS(=O)(=O)C(F)(F)C(F)(F)C(F)(F)C(F)(F)C(F)(F)C(F)(F)F`, for which the result was inactive.
In the case of `OCCCC(F)(F)C(F)(F)C(F)(F)C(F)(F)C(F)(F)C(F)(F)C(F)(F)C(F)(F)F`, the AC50 is 10.1 µM (active) and 9.64 µM (active).
With `O=C1C=CC(=O)N1c1ccc(Cc2ccc(N3C(=O)C=CC3=O)cc2)cc1`, the AC50 is 5.53 µM (active).
Consider `O=C(O)C(F)(F)C(F)(F)C(F)(F)OC(F)(C(F)(F)F)C(F)(F)F`, for which the outcome was inactive.
Turning to `O=S(=O)(O)CCC(F)(F)C(F)(F)C(F)(F)C(F)(F)F`, the outcome was inactive.
With `Brc1nc2ccccc2s1`, the result was inactive.
Same read-out and setting: the result for `O=S(=O)(Cl)C(F)(F)C(F)(F)C(F)(F)C(F)(F)C(F)(F)C(F)(F)C(F)(F)C(F)(F)F` reads “inactive”; that for `C[C@]12CC[C@H]3C(=CCc4cc(O)ccc43)[C@@H]1CCC2=O`, “inactive”.
In the case of `CN(C(=O)C(F)(F)C(F)(F)C(F)(F)F)[Si](C)(C)C`, the outcome was inactive.
For `O=C=Nc1cccc2c(N=C=O)cccc12`, the outcome was inactive.
